These results are taken from PubChem BioAssay AID1469 (National Center for Advancing Translational Sciences (NCATS), 2008).

The whole screen tested about 280,000 compounds, of which about 180 (0.064%) were called active. Calls come from the whole dose curve; as a rule, active = well fitted inhibition curve with a large enough effect; inconclusive = small, poorly fitted or top-dose-only effect, or effect the other way; inactive = flat fitted curve, though single readings scatter. Shown is part of a subset that was picked to be rich in actives.
Potency is the fitted concentration of half-maximal effect.

Sequence of Thyroid hormone receptor beta (Homo sapiens) (P10828 whole entry, looked up): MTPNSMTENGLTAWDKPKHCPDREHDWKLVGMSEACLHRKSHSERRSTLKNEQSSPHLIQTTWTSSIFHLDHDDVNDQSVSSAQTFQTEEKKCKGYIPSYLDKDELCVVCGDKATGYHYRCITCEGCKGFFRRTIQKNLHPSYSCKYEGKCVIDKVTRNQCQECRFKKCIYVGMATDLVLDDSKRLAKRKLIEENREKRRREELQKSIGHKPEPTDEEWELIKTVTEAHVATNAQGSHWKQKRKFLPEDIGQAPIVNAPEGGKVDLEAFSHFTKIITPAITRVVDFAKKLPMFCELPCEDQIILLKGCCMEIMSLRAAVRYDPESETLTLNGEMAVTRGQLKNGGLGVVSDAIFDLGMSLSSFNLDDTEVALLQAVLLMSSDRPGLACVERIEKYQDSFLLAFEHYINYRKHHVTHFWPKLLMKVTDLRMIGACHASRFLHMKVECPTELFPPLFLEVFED

The test addresses Thyroid hormone receptor beta (Homo sapiens) (UniProt P10828). In words: qHTS for Inhibitors of the Interaction of Thyroid Hormone Receptor and Steroid Receptor Coregulator 2.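 For activity change, negative = inhibition: plate controls were bound peptide for no effect and peptide without receptor for full effect.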 Note: nearly all actives have a fitted effect of over 50% in size. The note with it: TRbeta-SRC2 peptide binding, fluorescence polarization, receptor liganded with 1 µM T3; series mostly up to 106 µM; activity change, negative = inhibition: at the top concentration. The text has this: NIH Molecular Libraries Probe Production Network [MLPCN]
NIH Chemical Genomics Center [NCGC]
Assay Provider: R. Kip Guy, St. Jude Children's Research Hospital
Thyroid receptor (TR) regulates many homeostatic processes including basal metabolism, cardiovascular function, body weight, and lipid trafficking. TR modulators are potential therapeutics for obesity and hyperlipidemias but current thyroid analogs have undesirable side effects, particularly cardiac stimulation. To identify inhibitors that specifically prevent the interaction of TR with the steroid receptor coregulator 2 (SRC2), a fluorescence polarization assay was screened. This assay detects interaction of the ligand-binding domain of human TRb with a Texas Red labeled SRC2 peptide, corresponding to a 20 amino acid region of the nuclear receptor interaction domain (Arnold et al., 2006). Small molecule inhibitors that block the interaction of TR and SRC2 are detected by a decrease in fluorescence polarization.
Arnold, L. A.; Estebanez-Perpina, E.; Togashi, M.; Shelat, A.; Ocasio, C. A.; McReynolds, A. C.; Nguyen, P.; Baxter, J. D.; Fletterick, R. J.; Webb, P.; Guy, R. K. A high-throughput screening method to identify small molecule inhibitors of thyroid hormone receptor coactivator binding. Sci STKE 2006, p 13.
NCGC Assay Protocol Summary:
For screening, 5 uL/well 0.6 uM TRb and 20 nM SRC2 Texas Red in protein buffer (20mM Tris hydrochloride, 100mM NaCl, 10% glycerol, 1mM EDTA, 0.01% NP-40, 1mM DTT, 1uM T3 and 5% DMSO) was dispensed into black solid 1536-well plates (Grenier) using a solenoid-based dispenser. Following transfer of 23 nL compound or DMSO vehicle by a pin tool, the plates were centrifuged 15 s at 1000 RPM and incubated 5 hr at ambient temperature. The plates were read by an Envision (Perkin Elmer) to detect fluorescence polarization of SRC2 Texas Red (555 nm excitation and 632 nm emission). Data were normalized to unbound (all components except TRb) and bound SRC2 Texas Red controls. In this assay, we provide % activity data for each concentration as well as potencies for the active compounds.
Keywords: NIH Roadmap, MLPCN, MLI, MLSMR, qHTS, NCGC, qHTS, thyroid hormone receptor, steroid receptor coactivator, fluorescence polarization
(In general: Quantitative high-throughput screening tests each substance at several concentrations.)
With `Clc1cccc(-n2ncc3c(NCCc4ccccc4)ncnc32)c1`, the “activity change, negative = inhibition” value was 10.7% (inactive).

`O=C(c1ccc2c(c1)N(Cc1ccccc1)C(=O)c1ccccc1S2(=O)=O)N1CCC(Cc2ccccc2)CC1`: the “activity change, negative = inhibition” value is -1.29% (inactive).

Take `Cc1cc(=O)n(CC(=O)Nc2cccc([N+](=O)[O-])c2)c(-n2nc(C)cc2C)n1`: the “activity change, negative = inhibition” value is 3.16% (inactive).

On to `CCOc1ccc(CNC(=O)c2ccc(CS(=O)c3ccccc3)o2)cc1` (centres undefined), for which the “activity change, negative = inhibition” value was 2.05% (inactive).

Consider `Clc1ccc(CSc2nncn3c2cc2occc23)cc1`, for which the “activity change, negative = inhibition” value was 3.3% (inactive).

For `Cn1c(=O)c2c(-c3ccccc3Br)n(Cc3ccccc3)cc2n(C)c1=O`, the “activity change, negative = inhibition” value is -1.69% (inactive).

For `CCCCCCCCCCCCCCCC`, the “activity change, negative = inhibition” value is 3.03% [at 201 µM] (inactive).

Consider `CCc1cccc(C)c1Nc1c(-c2ccc(N(C)C)cc2)nc2ncccn12`, for which the “activity change, negative = inhibition” value is 7.62% (inactive).

Consider `CC(C)c1ccc(S(=O)(=O)Nc2ccc(O)c(Sc3nc4ccccc4s3)c2)cc1`, for which the “activity change, negative = inhibition” value was 5.12% (inactive).

`CCc1ccc(C(=O)CC2(O)C(=O)N(CCc3ccccc3)c3ccc(Br)cc32)cc1` (centres undefined): the “activity change, negative = inhibition” value is 5.72% (inactive).

Consider `O=C(C1CCC(Cn2c(=O)c3sccc3n(Cc3ccccc3F)c2=O)CC1)N1CCCCC1` (centres undefined), for which the “activity change, negative = inhibition” value is 4.55% (inactive).

With `COc1ccc(NC(=O)CSc2nc3ccccc3n2CC(=O)N2CCCCC2C)cc1` (centres undefined), the “activity change, negative = inhibition” value is -6.31% (inactive).

Consider `CCCC/C=C/CCCCO`, for which the “activity change, negative = inhibition” value is 2.76% [at 201 µM] (inactive).

Consider `CCc1ccc(NC(=O)c2sc3nc4c(cc3c2N)CN(CC)CC4)cc1`, for which the “activity change, negative = inhibition” value was 4.82% (inactive).

For the molecule `CCCOc1ccc(N/C=C/C(=O)C(C)(C)C)cc1`, the “activity change, negative = inhibition” value was 4.71% (inactive).

For the molecule `CCOC(=O)Cn1c(=O)n(-c2ccccc2OC)c2nc(-c3cccc(F)c3)nc(C(N)=O)c21`, the “activity change, negative = inhibition” value was 4.92% (inactive).

Take `Cc1ccc(-c2nc3ccccn3c2Nc2c(C)cccc2C)o1`: the “activity change, negative = inhibition” value is 2.13% (inactive).

With `Cc1ccc(-c2nc(SCc3ccc(Br)cc3)n3[nH]c(=O)cc3n2)cc1`, the “activity change, negative = inhibition” value was -0.18% (inactive).

Regarding `Oc1ccc(-c2nc3ccc(Cl)cn3c2Nc2ccc3c(c2)OCO3)cc1`, the “activity change, negative = inhibition” value was -5.33% (inactive).

Consider `CCN(CC)S(=O)(=O)c1nnc(NC(=O)COc2ccccc2Cl)s1`, for which the “activity change, negative = inhibition” value is 6.08% (inactive).

In the case of `CCOC(=O)c1c(C)oc2nc(C)nc(N3CCN(c4ccc(OC)cc4)CC3)c12`, the “activity change, negative = inhibition” value is 4.33% (inactive).

On to `CCc1c(C(=O)O)c(=O)cnn1-c1ccc(Cl)cc1`, for which the “activity change, negative = inhibition” value was -9.72% [at 201 µM] (inactive).

With `CCOc1ccc(OCC)c(NC(=O)CN(c2ccc(C)cc2)S(=O)(=O)c2c(C)n[nH]c2C)c1`, the “activity change, negative = inhibition” value was -4.13% (inactive).

Regarding `Cc1cccc(Cn2c(SCc3ccc(C(=O)N4CCC(C)CC4)cc3)nc3ccncc32)c1`, the “activity change, negative = inhibition” value is 5.36% (inactive).

Regarding `CC(=O)N(CCN(C(C)=O)C(C)=O)C(C)=O`, the “activity change, negative = inhibition” value is 3.99% [at 201 µM] (inactive).

Take `CC1(C)C(=O)N(Cl)C(=O)N1Cl`: the “activity change, negative = inhibition” value is 4.76% [at 201 µM] (inactive).

In the case of `COc1c(O)c2c(=O)cc(OC)c3c4c(OC)cc(=O)c5c(O)c(OC)c6c(c(c1C[C@@](C)(O)[C@H]6C(C)=O)c23)c54`, the Potency was 35.5 µM (active).

`COc1ccccc1Nc1c2c(nc3ccc(NC(=O)/C=C/c4cc(OC)c(OC)c(OC)c4)cc13)CCCC2`: the “activity change, negative = inhibition” value is -2.02% (inactive).

Turning to `O=C(Nc1nc2c(s1)CCCC2)c1ccccc1F`, the “activity change, negative = inhibition” value is -5.58% (inactive).

Turning to `COC(=O)CC1Oc2ccccc2-n2cc(-c3ccccc3)nc21` (centres undefined), the “activity change, negative = inhibition” value was 2.42% (inactive).

As for `CCOC(=O)c1c(N)sc(C(C)=O)c1C`, the “activity change, negative = inhibition” value is 0.0277% (inactive).

On to `Cc1ccc(C2C=C(c3ccc(Cl)cc3)Nc3nc(NC(=O)CCC(=O)O)nn32)cc1` (centres undefined), for which the “activity change, negative = inhibition” value is 7.02% (inactive).

`COc1ccc(CCNC(=O)c2ccc(CSCc3ccc(C)cc3)o2)cc1OC`: the “activity change, negative = inhibition” value was -6.17% (inactive).

On to `COc1ccc(N2CCN(S(=O)(=O)CCNC(=O)C(c3ccccc3)c3ccccc3)CC2)cc1`, for which the “activity change, negative = inhibition” value was 1.78% (inactive).

Take `Cc1ccc(N)c(S(=O)(=O)O)c1`: the “activity change, negative = inhibition” value was 2.84% [at 201 µM] (inactive).

In the case of `CCOc1ccc(S(=O)(=O)Nc2ccc3oc4c(c3c2)CC(C)CC4)cc1` (centres undefined), the “activity change, negative = inhibition” value was 6.9% (inactive).

Regarding `Cc1cccc(N2CCN(c3ccc(C(=O)O)cc3NC(=O)c3ccccc3F)CC2C)c1` (centres undefined), the “activity change, negative = inhibition” value is -2.14% (inactive).

Regarding `CC(C)Cn1c(-c2ccc(S(=O)(=O)N3CCOCC3)cc2)csc1=Nc1cc(Cl)ccc1Cl`, the “activity change, negative = inhibition” value was 7.76% (inactive).

As for `CCOCCCNC(=O)c1ccc2nc(CCc3ccccc3)oc2c1`, the “activity change, negative = inhibition” value was 4.71% (inactive).

In the case of `CCN(CC)c1ccc(NC(=O)CN2CCN(CC(=O)Nc3ccc(Cl)cc3)CC2)cc1`, the “activity change, negative = inhibition” value is 0.686% (inactive).

Turning to `COc1ccc(N2CCN(c3cc(C)nc4nncn34)CC2)cc1`, the “activity change, negative = inhibition” value is 2.01% (inactive).

Turning to `CCOc1ccc(-c2cc(C)n3nc(C(=O)Nc4ccc(C)c(C)c4)cc3n2)cc1`, the “activity change, negative = inhibition” value is 3.95% (inactive).

With `COc1cccc(-c2nc(CS(=O)(=O)CC(=O)N3CCN(c4cc(C)ccc4C)CC3)c(C)o2)c1`, the “activity change, negative = inhibition” value is 3.54% (inactive).

For the molecule `CSc1ccccc1NC(=O)CCS(=O)(=O)c1nc(-c2cccs2)cc(C(F)(F)F)n1`, the “activity change, negative = inhibition” value was -1.72% (inactive).

As to `COc1ccc(CCNC(=O)CCCCn2c(=O)c3ccccc3n(Cc3ccccc3)c2=O)cc1OC`, the “activity change, negative = inhibition” value was 3.43% (inactive).

Consider `CN(CC(=O)Nc1ccccc1F)S(=O)(=O)c1ccc2c(c1)c(=O)n(C)c(=O)n2C`, for which the “activity change, negative = inhibition” value is 2.82% (inactive).

Turning to `CC(=O)c1ccc(NC(=O)CSc2c(C(C)C)cnc3c2c(=O)n(C)c(=O)n3C)cc1`, the “activity change, negative = inhibition” value is 4.88% (inactive).

Take `CC(=O)c1ccc(NC(=O)CSc2nc(-c3ccccc3F)nc3c2c(=O)n(C)c(=O)n3C)cc1`: the “activity change, negative = inhibition” value is -4.48% (inactive).

`Cc1ccc2onc(CC(=O)N3CCN(c4ccc(Cl)cc4)CC3)c2c1`: the “activity change, negative = inhibition” value is -4.05% (inactive).

Regarding `CCOC(=O)C1CCCN(C(=O)Cn2ncc3c(C)n(Cc4ccc(F)cc4)c(C)c3c2=O)C1` (centres undefined), the “activity change, negative = inhibition” value was -3.95% (inactive).

Take `CC(C)CCCCCOC(=O)CS`: the “activity change, negative = inhibition” value is 3.95% [at 201 µM] (inactive).

With `CCOc1ccccc1CNC(=O)Nc1cn(CC(C)C)c(=O)c2ccccc12`, the “activity change, negative = inhibition” value was -27.3% (inactive).

Take `COc1cccc(CNC(=O)CCC(=O)N2CC3CCCN3c3ccccc32)c1` (centres undefined): the “activity change, negative = inhibition” value is 3.45% (inactive).

Regarding `Cc1cc(C)c(N)c(Cl)c1`, the “activity change, negative = inhibition” value is 2.23% [at 201 µM] (inactive).

Consider `COc1ccc(C(F)(F)F)cc1NC(=O)c1sc2nc(-c3cccs3)ccc2c1N`, for which the “activity change, negative = inhibition” value was -2.16% (inactive).

In the case of `Cc1ccc2nc(-c3ccc(O)cc3)c(Nc3ccc4c(c3)OCO4)n2c1`, the “activity change, negative = inhibition” value is -5.88% (inactive).

Take `COc1ccc(NC(=O)C2CCN(c3ccc(Sc4ccc(C)cc4)nn3)CC2)c(OC)c1`: the “activity change, negative = inhibition” value is -5.8% (inactive).

Take `COc1ccc(CNC(=O)c2ccc(NC(=O)N3CC4CCCN4c4ccccc43)cc2)cc1` (centres undefined): the “activity change, negative = inhibition” value was -4.18% (inactive).

As for `CN(C)c1ccc(N/C=C/C(=O)C(F)(F)F)cc1`, the Potency is 44.7 µM (active).

As to `Cc1ccccc1CS(=O)(=O)CC1Nc2ccc(C(=O)NCc3ccc(Cl)cc3)cc2NC1=O` (centres undefined), the “activity change, negative = inhibition” value is -3.54% (inactive).

For `O=S(=O)(c1ccc2nc(NCc3ccccc3Cl)ccc2c1)N1CCCCC1`, the “activity change, negative = inhibition” value is -4.04% (inactive).

Consider `CCOc1ccc(C(=O)/C=C/c2cn(CC(O)CN3CCCCCC3)c3ccccc23)cc1` (centres undefined), for which the “activity change, negative = inhibition” value is -2.38% (inactive).

On to `CCN(CCCNC(=O)c1ccc(Sc2ccc(C)cc2)c(NC(C)=O)c1)c1cccc(C)c1`, for which the “activity change, negative = inhibition” value was -0.569% (inactive).

With `COc1ccccc1N1CCN(C(CNC(=O)C(=O)NCc2ccc(C)cc2)c2cccnc2)CC1` (centres undefined), the “activity change, negative = inhibition” value was -1.91% (inactive).
